Assay results published in PubChem BioAssay (Tox21).
Records with an inconclusive call do not appear. Where a call stands in place of a potency, no number is given. Values without a mark were called inactive. The source made the active and inactive calls. Calls follow the shape of the dose curve; as a rule, active = well fitted activation curve with a large enough effect in the signal ratio in the repeat runs (not every such curve was filed as active); inconclusive = weak or mixed curves; inactive = flat fitted curve, though single readings scatter; the % refers to the signal ratio.

Assay: p53 small molecule agonists, cell-based qHTS assay (AID 1963582)
Conditions: HCT-116 p53RE-bla reporter, beta-lactamase FRET ratio, 16 h; series mostly up to 66 µM; activation: at the top concentration
From the text: National Center for Advancing Translational Sciences [NCATS]
Division of Preclinical Innovation [DPI]
U.S. Environmental Protection Agency [EPA]
National Institutes of Environmental Health Sciences [NIEHS]
National Toxicology Program [NTP]
U.S. Food and Drug Administration [FDA]
p53, a tumor suppressor protein, is activated following cellular insult, including DNA damage and other cellular stresses. The activation of p53 regulates cell fate by inducing DNA repair, cell cycle arrest, apoptosis, or cellular senescence. The activation of p53, therefore, is a good indicator of DNA damage and other cellular stresses. […] The activation of the reporter gene under culture conditions can be detected by fluorescence intensity. This cell line was used to screen the Tox21 10K compound library in a 1536-well plate format and to identify agonists that activate the p53 signaling pathway.
Tox21 Assay Protocol Summary:
The p53RE-bla cells were dispensed at 4,000 cells/5 ul/well in 1536-well black wall/clear bottom plates using a Multidrop dispenser. After the assay plates were incubated at a 37 C/5% CO2 incubator for 5 hours, 23 nL of compounds dissolved in DMSO, positive controls or DMSO only was transferred to the assay plate by a pin tool. The plates were incubated at 37 C for 16 hours. After 1 uL of LiveBLAzerTM B/G FRET substrate was added using a Flying Reagent Dispenser, the plates were incubated at room temperature for 2 hours, and fluorescence intensity was measured by an Envision plate reader.

SMILES | Potency | activation
O=C=Nc1ccc(Cc2ccc(N=C=O)cc2)cc1 | inactive | 
CCCCCCCC=O | inactive | 
C[Si](C)(C)N[Si](C)(C)C | inactive | 
CCCCCC(N)=O |  | -2.47% [at 30.3 µM]
NC(=S)NNC(N)=S | inactive | 
CSc1ccc(Cl)cc1 |  | -2.57%
Nc1ccc(Cl)cc1Cl | inactive | 
CCCN(CCC)S(=O)(=O)c1ccc(C(=O)O)cc1 | inactive | 
CC(C)(N)CO | inactive | 
CC(O)CN(CCN(CC(C)O)CC(C)O)CC(C)O (stereo not given) | inactive | 
Cc1ccc(S(=O)(=O)Oc2ccc(N=Nc3ccc(-c4ccc(N=Nc5c(O)ccc6cc(S(=O)(=O)O)cc(S(=O)(=O)O)c56)c(C)c4)cc3C)cc2)cc1 | inactive | 
CC(=O)O[C@]1(C(C)=O)CC[C@H]2[C@@H]3C[C@H](C)C4=CC(=O)CC[C@]4(C)[C@H]3CC[C@@]21C |  | 0.604%
CCCCCCOCCO | inactive | 
CN(C)C(=O)Nc1ccc(Cl)c(Cl)c1 | inactive | 
O=C1CCC(N2C(=O)c3ccccc3C2=O)C(=O)N1 (stereo not given) | inactive | 
O=C(O)Cn1c(=O)n(Cc2ccc(Br)cc2F)c(=O)c2ccc(Cl)cc21 | inactive | 
CC1(C)O[C@@H]2C[C@H]3[C@@H]4CCC5=CC(=O)C=C[C@]5(C)[C@@]4(F)[C@@H](O)C[C@]3(C)[C@]2(C(=O)CO)O1 | inactive | 
C=C[Si](OCCOC)(OCCOC)OCCOC | inactive | 
CC(C)(C)[C@@H](O)[C@@H](Cc1ccc(Cl)cc1)n1cncn1 |  | -1.69%
CCCCCCCCCCCCS | inactive | 

SMILES | Potency | activation
c1ccc2cc3c(ccc4ccccc43)cc2c1 | inactive | 
CCc1cccc(C)c1N | inactive | 
C1COCCN1 | inactive | 
CCOc1ccc(NC(=O)CC(C)O)cc1 (stereo not given) | inactive | 
Cc1cc(=O)n(-c2ccccc2)n1C | inactive | 
O=S(=O)(O)c1ccc2ccccc2c1 | inactive | 
CC1=CC(=O)CC(C)(C)C1 | inactive | 
c1ccc2cc(Nc3ccc(Nc4ccc5ccccc5c4)cc3)ccc2c1 | inactive | 
CC12CCC(CC1)C(C)(C)O2 | inactive | 
Nc1ccc2c(c1)C(=O)c1ccccc1C2=O | inactive | 
O=C(O)CC(C(=O)O)C(CC(=O)O)C(=O)O (stereo not given) | inactive | 
c1ccc2ccccc2c1 | inactive | 
CCCCCCCCO | inactive | 
CCCCCCCC/C=C\CCCCCCCC(=O)O |  | -0.587%
CN(C)CCOC(=O)COc1ccc(Cl)cc1 | inactive | 
C[C@]12C=CC(=O)C=C1CC[C@@H]1[C@@H]2[C@@H](O)C[C@@]2(C)[C@H]1CC[C@]2(O)C(=O)CO | inactive | 
CC(C)c1ccc(C(C)C)cc1 |  | 1.94%
CC(COc1ccccc1)N(CCCl)Cc1ccccc1 (stereo not given) |  | 0.567% [at 30.3 µM]
OCCc1ccccc1 | inactive | 
CC(=O)OCc1ccc2c(c1)OCO2 | inactive | 
